Test results: PubChem BioAssay
Activity calls are given as the source filed them. The rule behind the calls is not given here.

Each molecule was assayed against Pantothenate synthetase (Mycobacterium tuberculosis (strain ATCC 25618 / H37Rv)) (UniProt P9WIL5) (assay: Coupled enzyme confirmation of inhibitors against recombinant Mtb PanC (AID 375;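 note: 0% = full reaction with vehicle and 100% = no enzyme background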)). Conditions: coupled enzyme assay; at 10 µM, stronger effect = higher value.
Chain of Pantothenate synthetase (Mycobacterium tuberculosis (strain ATCC 25618 / H37Rv)) (P9WIL5 whole entry, looked up): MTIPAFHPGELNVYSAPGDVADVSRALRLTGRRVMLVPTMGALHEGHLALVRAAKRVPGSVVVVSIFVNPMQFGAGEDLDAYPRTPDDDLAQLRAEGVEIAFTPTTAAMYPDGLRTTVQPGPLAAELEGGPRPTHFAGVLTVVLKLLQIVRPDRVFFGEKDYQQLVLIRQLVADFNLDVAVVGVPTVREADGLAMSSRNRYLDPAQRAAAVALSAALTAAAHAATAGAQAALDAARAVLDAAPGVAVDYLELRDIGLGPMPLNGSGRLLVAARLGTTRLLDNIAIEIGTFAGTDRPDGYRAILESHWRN
In the case of `CC1=C(C(=O)NCc2ccco2)C2(CCC(C)CC2)OC1=O` (stereo not given), the inhibition was 4% (inactive).
With `Cc1[nH]nc2c1C(C1CC=CCC1)C(C#N)=C(N)O2` (stereo not given) the inhibition was 3% (inactive).
In the case of `CCc1ccccc1NC(=O)c1ccoc1C`, the inhibition was 0% (inactive).
For `O=C(O)C1C2CCC(O2)C1C(=O)Nc1cccc(F)c1` (stereo not given), the inhibition was 1% (inactive).
`CCOC(=O)C1CCCN(c2c(Nc3ccc(C)c(C)c3)c(=O)c2=O)C1` (stereo not given) was tested, and the inhibition was 2% (inactive).
`Cc1cc(NC(=O)CCOc2ccccc2)no1` was tested, and the inhibition was 0% (inactive).
In the case of `CC1Cc2nc(SCC(=O)N3CCCc4ccccc43)n(C)c(=O)c2S1` (stereo not given), the inhibition was 1% (inactive).
In the case of `COc1ccc(C2C(C(=O)N3CCC(C)CC3)c3ccccc3C(=O)N2C)cc1` (stereo not given), the inhibition was 0% (inactive).
In the case of `COc1ccc(C(NC(=O)c2ccco2)c2ccc(OC)c(OC)c2)cc1` (stereo not given), the inhibition was 0% (inactive).
`Cc1ccc(Br)cc1S(=O)(=O)N1CCN(c2ccccc2)CC1` was tested, and the inhibition was 0% (inactive).
With `CCCCc1nc(NCCNC(=O)c2ccco2)c(C#N)c2c1CSC(C)(C)C2` the inhibition was 3% (inactive).
With `Cc1ccc(S(=O)(=O)C(C#N)c2nc3ccccc3nc2N2CCCCC2)cc1` (stereo not given) the inhibition was 2% (inactive).
`COc1ccccc1NC(=O)CSc1nnc(CC(=O)Nc2ccccc2)n1C` was tested, and the inhibition was 6% (inactive).
In the case of `NC(=O)c1cccc2c1C(=O)N(C1CCCCC1)C2`, the inhibition was 0% (inactive).
`CCc1ccc(NC(=O)c2cccnc2)cc1` was tested, and the inhibition was 16% (inactive).
In the case of `COC(=O)Cc1c(C)nc2nc[nH]n2c1=O`, the inhibition was 0% (inactive).
For `FC(F)(F)c1cc(-c2ccco2)nc(N2CCOCC2)n1`, the inhibition was 2% (inactive).
In the case of `CCOc1ccc(Cn2nnc(C(=O)Nc3ccc(OC)cc3OC)c2N)cc1`, the inhibition was 0% (inactive).
For `N/C(=N/O)c1nc(N2CCCC2)nc(N(c2ccccc2)c2ccccc2)n1`, the inhibition was 7% (inactive).
For `Cc1nc2ccccc2c2oc(C(=O)NCCCN3CCCC3=O)cc12`, the inhibition was 7% (inactive).
For `CC(=O)c1cccc(-n2nnnc2SCC(=O)N2CCCC2)c1`, the inhibition was 5% (inactive).
For `CCCCOC(=O)CNc1nnc(SCC(=O)OCC)[nH]c1=O`, the inhibition was 3% (inactive).
With `CN(C)CCC(c1ccc(Br)cc1)c1ccccn1` (stereo not given) the inhibition was 0% (inactive).
With `O=C(COC(=O)CCC(=O)c1cccs1)NCc1ccco1` the inhibition was 0% (inactive).
`COc1ccc(Br)cc1CNC(=O)C1CCCN(S(C)(=O)=O)C1` (stereo not given) was tested, and the inhibition was 6% (inactive).
In the case of `COc1ccc(C2C(C(=O)c3sc(C)nc3C)=C(O)C(=O)N2CCN2CCOCC2)cc1` (stereo not given), the inhibition was 0% (inactive).
In the case of `CCc1nnc(NC(=O)CN2CCN(c3ccccc3OC)CC2)s1`, the inhibition was 4% (inactive).
`O=C(O)C1CC=CCC1C(=O)Nc1ccc(S(=O)(=O)N2CCCc3ccccc32)cc1` (stereo not given) was tested, and the inhibition was 0% (inactive).
In the case of `O=C(CCCn1ncn2c(cc3occc32)c1=O)N1CCc2ccccc2C1`, the inhibition was 6% (inactive).
`Fc1ccc(-c2nnc3ccc(N4CCCC4)nn23)cc1` was tested, and the inhibition was 1% (inactive).
For `Cc1ccc2[nH]cc(C(=O)CN3CCC4(CC3)OCCO4)c2c1`, the inhibition was 0% (inactive).
In the case of `COCCn1c(SCC(=O)N2CCc3ccccc32)nc2c(c1=O)SC(C)C2` (stereo not given), the inhibition was 1% (inactive).
With `CC(NC(=O)c1ccc2c(c1)OCO2)C(c1cccs1)N1CCOCC1` (stereo not given) the inhibition was 9% (inactive).
In the case of `CCN(CC)CCn1c(=N)n(CCO)c2ccccc21`, the inhibition was 0% (inactive).
In the case of `Cn1c(=O)cc(OCC(=O)NCCCN2CCN(Cc3ccccc3)CC2)c2ccccc21`, the inhibition was 0% (inactive).
With `Cc1ccc2oc(=O)c3cnn(CC(=O)N4CCCCC4C)c3c2c1` (stereo not given) the inhibition was 0% (inactive).
In the case of `CCc1cccc(NS(=O)(=O)c2c(C)n[nH]c2C)c1`, the inhibition was 0% (inactive).
In the case of `CCN1CCN(C(=O)Cn2ncc3ccsc3c2=O)CC1`, the inhibition was 0% (inactive).
`C/C=C(\CS(=O)(=O)c1ccccc1)S(=O)(=O)c1ccccc1` was tested, and the inhibition was 0% (inactive).
For `Cc1c(NC(=O)c2ccc(CN3CCc4ccccc4C3)cc2)c(=O)n(-c2ccccc2)n1C`, the inhibition was 0% (inactive).
